Data on nine molecules can be found in PubChem BioAssay (NCI).

Holding throughout (experiment): NCI-60 one-dose screen, 48 h (100 = growth as untreated, 0 = no growth, -100 = all killed)
Conditions in all cases: 10 µM unless noted

Test [1] has as its system SR leukemia.
Test [2] concerns RPMI-8226 leukemia.
Test [3] relates to OVCAR-8 ovarian.
Test [4] relates to OVCAR-5 ovarian.
Test [5] deals with SK-OV-3 ovarian.
The test system of test [6] is IGROV1 ovarian.
Test [7] relates to OVCAR-3 ovarian.
Test [8] concerns HS 578T breast.
Test [9] concerns NCI/ADR-RES ovarian.
Test [10] relates to T-47D breast.
The subject of test [11] is BT-549 breast.
Test [12] concerns MDA-MB-435 melanoma.
Test [13] relates to SW-620 colon.
Test [14] deals with MCF7 breast.
Test [15] has as its system HCT-116 colon.
In test [16] the test system is HCC-2998 colon.
Test [17] concerns KM12 colon.
Test [18] relates to OVCAR-4 ovarian.

Structures are written as SMILES. This is part of a sample that, as a whole, favours compounds with a hit. Of some 83,000 tested, about 20% had one in any assay.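 Compound tested at a single concentration for 48 hours in 96-well plates; a percent growth value below 10 was scored as active.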 A number with no mark means an inactive call. Active and inactive are the calls of the source.

As to `CC(=O)Oc1ccccc1C(=O)/C=C/c1cccc([N+](=O)[O-])c1`, the growth in test [1] was -30.8% (active); in [2], -17.4% (active); in test [3], 77.7%; in test [4] it was 110%; in test [5] it was 102%; in [6], 37.3%. The growth in test [7] is 66.4%; in test [8] it was 71.2%; in [9] it was 74.3%; in test [10] it was 74.2%; in test [11] it was 104%; in [12] it was 55.7%. Further, the growth was 43% in test [13]; 39.9% in [14]; 10.8% in test [15]; 101% in test [16]; 34.7% in test [17].

As to `Cc1cc(C)nc(NC(N)=NCCc2ccccc2)n1`, the growth is 19.2% in test [1]; 49.7% in test [2]; 53.4% in [3]; 72% in test [4]; 46.7% in test [5]; 40% in test [6]. For the same molecule, the growth in [7] was 33.5%; in test [8], 45.3%; in test [9], 85.9%; in test [10], 36.1%; in [12], -7.44% (active); in [13], 32.2%. In addition, the growth in [14] is 17.3%; in test [15], 27.9%; in test [16], 94.5%; in [17], 22.5%.

In the case of `COc1ccc(C(=O)c2cc(OC)c(OC)c(OC)c2)cc1/C=C/C(=O)c1cc(OC)c(OC)c(OC)c1`, the growth in test [1] was 43.2%; in test [2] it was 67%; in test [3], 86.7%; in [4], 88.7%; in test [5], 105%; in test [6] it was 95.9%. Moreover, the growth in test [7] was 99.3%; in [8] it was 82.4%; in [9], 81.1%; in [10] it was 89.7%; in test [11], 86.8%; in test [12], 65.2%. For the same molecule, the growth was 92.9% in test [13]; 75.2% in test [14]; 67.8% in test [15]; 100% in test [16]; 86.6% in test [17].

As for `COc1cc2nc(Cl)nc(Nc3cccc(C(=O)/C=C/c4ccc(Cl)cc4)c3)c2cc1OC`, the growth in [1] was 10.4%; in test [2], 0.0429% (active); in test [3], 78.9%; in test [4], 85.5%; in test [5] it was 89%; in test [6] it was 68.3%. Further, the growth in [7] is 48.8%; in test [8], 101%; in test [9] it was 65.7%; in test [10], 71.1%; in test [11], 67%; in [12] it was 69.9%. In addition, the growth in test [13] was -5.87% (active); in [14] it was 19.7%; in test [15] it was -0.905% (active); in test [16] it was 93.4%; in test [17], 40.5%.

Regarding `CSc1ccc(N(C)c2nc(C)nc3c2CCC3)cc1`, the growth in test [1] was 1.95% (active); in test [2], 23.5%; in [3], 12%; in test [4], 33.2%; in test [5] it was 19.5%; in [6], 31.3%. Moreover, the growth in test [7] was 5.43% (active); in [8] it was 29.8%; in test [9], 8.05% (active); in test [10], 64.5%; in test [11] it was 23.6%; in test [12] it was -12.8% (active). For the same molecule, the growth in [13] is 28.1%; in test [14], 16%; in test [15] it was 0.112% (active); in test [16] it was 8.45% (active); in test [17], 8.57% (active).

With `COc1ccc(-c2nc(Nc3ccc(-c4nc5ccccc5[nH]4)cc3)nc(N3CCOCC3)n2)cc1`, the growth is 6.01% (active) in [1]; -13.8% (active) in test [2]; 39.2% in [3]; 66.3% in [4]; 19.6% in test [5]; 33.7% in test [6]. Besides, the growth in [7] was 5.15% (active); in [8] it was -11.9% (active); in [10], 16.1%; in test [11], 5.16% (active); in [12], -38% (active); in test [13], 3.57% (active). For the same molecule, the growth in [14] was -44.3% (active); in test [15] it was 4.8% (active); in [16], -19.8% (active); in test [17], 12.4%.

For the molecule `O=C(O)c1cccc2c1-c1ccc(Cl)cc1C2`, the growth in [1] was 88.2%; in test [2], 102%; in test [3], 107%; in test [4] it was 115%; in [5] it was 117%; in test [6] it was 114%. The growth in test [7] is 118%; in test [8], 103%; in test [9], 110%; in [10], 97.9%; in [11], 113%; in [12] it was 106%. In addition, the growth in test [13] is 111%; in [14], 104%; in test [15] it was 107%; in test [16], 106%; in test [17], 108%.

For the molecule `CC/C(=N/NC(N)=O)c1ccccc1`, the growth in test [1] was 110%; in test [2], 97.8%; in test [3], 103%; in test [18], 120%; in test [5], 116%; in test [6] it was 108%. In addition, the growth in test [7] was 109%; in [8], 104%; in [9] it was 104%; in test [10] it was 110%; in test [11], 102%; in test [12], 110%. Besides, the growth is 105% in test [13]; 97% in test [14]; 109% in test [15]; 103% in [16]; 111% in test [17].

Consider `Nc1nc2c(c(=O)[nH]1)C(c1ccc3c(c1)OCO3)C=C(C(=O)O)N2` (stereo not given), for which the growth is 103% in [1]; 129% in test [2]; 106% in [3]; 114% in test [4]; 111% in test [6]; 123% in test [7]. Besides, the growth in [8] is 106%; in [9], 109%; in [10] it was 106%; in [11], 91.9%; in test [12], 97.7%; in [13], 106%. The growth was 92.7% in test [14], 99.4% in test [15], 104% in test [16] and 110% in test [17].
